Screens: PubChem, several laboratories
Only some compounds are listed: those with a hit (about 3.7% of all), similar ones and a draw of the others.
PfHsp90 set2 – inhibits growth of yeast expressing Plasmodium falciparum Hsp90; S. cerevisiae expressing PfHsp90, BacTiter-Glo ATP, 48 h; yeast lacking PDR1 and PDR3 efflux regulators; inhibition, % at 9.4 µM; 0.32% of 310,000 active; AID 504621;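 active means every replicate shows inhibition above about 80%, whatever the replicate mean, limit read from the data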
TIM10 inh – growth inhibitors of TIM10 yeast strain; S. cerevisiae TIM10 strain growth, BacTiter-Glo luminescence, 24 h; inhibition, % at 10 µM; 1.4% of 330,000 active;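 active means inhibition of 40% or more at the single tested concentration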;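 further: wild-type TIM10 isogenic control strain grown at permissive 25 °C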
tim23-1 inh – growth inhibitors of tim23-1 mutant yeast. 1.3% of 330,000 active. inhibition, % at 20 µM. S. cerevisiae tim23-1 growth, BacTiter-Glo luminescence, 24 h. AID 463212;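 active means growth inhibition of the mutant yeast at or above 50%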;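 further: temperature-sensitive mutant grown at 25 °C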
tim10-1 inh – tim10-1 yeast growth inhibition; S. cerevisiae tim10-1 ts strain growth, BacTiter-Glo, 24 h; inhibition, % at 20 µM; 2.2% of 330,000 active; AID 463190;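 active means inhibition of at least 40%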;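 further: mutant grown at 25 °C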
NLRP3 yeast inh – inhibitors of NALP3 inflammasome in yeast | inhibition, % at 10 µM | Yeast reconstituted NLRP3/ASC/caspase-1, beta-gal luminescence, 24 h | 0.39% of 330,000 active;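 active means inhibition of 50% or more; inactive means inhibition below 50%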
TIM10 conf – confirmation of TIM10 yeast growth inhibitors; shares compounds with TIM10 inh; S. cerevisiae tim10 strain growth, BacTiter-Glo luminescence, 24 h; inhibition, % at 10 µM; 63% of 4,600 active;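 active means inhibition of yeast growth at or above a set limit in either of two replicates at 10 µM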; further: this counterscreen used the strain with wild-type TIM10
Hits are given with their value; - = inactive; . = no result shown.

SMILES	PfHsp90 set2	TIM10 inh	tim23-1 inh	tim10-1 inh	NLRP3 yeast inh	TIM10 conf
COc1ccc(NC(=O)CN(C)C(=O)c2ccc3c(c2)OCCO3)cc1	-	-	-	-	-	.
O=C(/C=C/c1ccc(Br)cc1)c1ccc(NC(=O)c2ccco2)cc1	-	41	-	-	-	-
CC(=O)N1CCC(c2c[nH]c3ccccc23)CC1	-	-	-	-	-	.
O=C(CSc1c(F)c(F)cc(F)c1F)Nc1ccc(C2SCCS2)cc1	-	-	-	-	-	.
O=[N+]([O-])c1cccc(/C=C/c2ccccn2)c1	-	-	-	-	-	.
CC(C)CNC(=O)C1C2C=CC(C2)C1C(=O)O (stereo not drawn)	.	-	-	-	-	.
CCOC(=O)CSc1nnc(CNC(=O)c2ccc(S(=O)(=O)N3CCCCC3)cc2)n1C	-	-	-	-	-	.
CCOC12NC(=O)CC(=O)N1C(c1ccccc1)=CS2 (stereo not drawn)	.	43	-	-	-	-
O=c1nc(/C=C/c2ccc(O)c(O)c2)oc2ccccc12	-	.	.	.	.	.
COc1ccc2nc(NC(=O)C3CCN(S(=O)(=O)c4cccc5nsnc45)CC3)sc2c1	-	40	-	-	-	-
COc1ccc(O)c(-c2cc(-c3cccc(Br)c3)n[nH]2)c1	94	53	-	-	-	62
Cn1c(SCc2ccc(C#N)cc2)nnc1-c1cccc(Cl)c1	-	45	-	-	-	-
COc1cc2nc(N3CCNCC3)nc(N)c2cc1OC	-	-	-	-	-	.
O=C(CN1CCC(n2nnc3cc(F)ccc32)CC1)N1CCCc2ccccc21	.	-	-	-	-	.
O=C(Nc1ccc(C(O)(C(F)(F)F)C(F)(F)F)cc1)c1ccc(Cl)c([N+](=O)[O-])c1	-	59	-	-	-	-
Cc1ccc(C2CC2c2n[nH]c(=S)n2-c2ccc(Cl)cc2)cc1 (stereo not drawn)	-	51	-	-	-	42
c1ccc(Nc2ccccc2Nc2ccccn2)nc1	.	-	-	-	-	.
CCOc1ccc(NC(=O)c2ccccc2OCC(=O)c2ccccc2)cc1	-	45	-	-	-	-
O=C(c1ccccc1)N1N=C(C(F)(F)F)CC1(O)c1ccc(F)cc1 (stereo not drawn)	-	67	-	-	-	-
O=C(NNC(=S)NC1CCCCC1)c1cccc(S(=O)(=O)Nc2ccccc2Cl)c1	-	41	-	-	-	41
Cc1cc(C(F)F)n2nc(C(=O)Nc3ccccc3F)nc2n1	-	63.7	-	-	-	-
O=C(CNCCC1=CCCCC1)Nc1ccccc1N1CCCCC1	-	40.5	-	-	-	-
CN(C(=S)NC(=O)c1ccc(F)cc1)C1CCCCC1	-	-	-	-	-	.
O=S(=O)(c1cccs1)N1CCN(c2ccccc2)CC1	-	-	-	-	-	.
Cc1ccc(C(=O)c2oc3ccccc3c2N)cc1	-	47	-	-	-	-
SMILES	PfHsp90 set2	TIM10 inh	tim23-1 inh	tim10-1 inh	NLRP3 yeast inh	TIM10 conf
CCc1cccc(N=c2c([N+](=O)[O-])nn(-c3ccc(Cl)cc3)n2O)c1	-	46	-	-	-	-
CCCN(Cc1ccccc1)C(=S)NC(=O)c1ccccc1[N+](=O)[O-]	-	43.9	-	-	-	40.3
CC(=O)Nc1ccc(C(=O)OCc2ccc(Br)cc2)cc1	-	41	-	-	-	35
CCCCCOC(=O)c1[nH]c2c(c1C)C(=O)C(C(=O)OC)C(C)C2 (stereo not drawn)	-	43	-	-	-	37
O=C(NC1=NCCS1)c1cc(-c2cccc(Br)c2)nc2ccccc12	-	43	-	-	-	-
CCC(C)n1c(-c2ccco2)nc2nc3ccccc3nc21 (stereo not drawn)	.	46.4	-	-	-	-
CC(Sc1nnc(C2CC2)n1N)C(=O)NC1CCCCC1C (stereo not drawn)	-	-	-	-	-	.
Cc1ccc(SCC2CNc3nc4ccccc4c(=O)n32)c(C)c1 (stereo not drawn)	-	-	-	-	-	.
O=C(/C=C/c1ccc(Cl)cc1)NC(=S)Nc1ccccc1C(=O)O	-	43	-	-	-	32
Cc1nn(Cc2ccc([N+](=O)[O-])cc2)c(=O)n1-c1c(F)cccc1F	.	-	-	-	-	.
Cc1cc(C)n(C2CCCCC2OC(=O)c2ccccc2)n1 (stereo not drawn)	-	-	-	-	-	.
CCc1ccccc1NC(=O)CC1CS(=O)(=O)CC1CC(=O)Nc1ccccc1CC (stereo not drawn)	-	-	-	-	-	.
O=C(NC1=NCCS1)c1csc2ccccc12	-	44	-	-	-	-
CC(=O)NNc1nc2ccccc2s1	-	-	-	-	-	.
O=C(OCCCN1CCCC1)C1(c2ccccc2)CCCC1	-	-	-	-	-	.
COC(=O)c1sc2nc(C)nc(SCC(=O)Nc3sccc3C(N)=O)c2c1C	.	-	-	-	-	.
CCCCN(C)CCNC(=O)c1ccc(Cn2c(=S)[nH]c3ccc(Br)cc3c2=O)cc1	.	-	-	-	-	.
O=C(c1cc2sccc2n1Cc1ccc(F)cc1)N1CCN(c2nc3ccccc3s2)CC1	-	43	-	-	-	-
CCN1CCN(C(=O)/C=C/c2ccc(C)o2)CC1	-	-	-	-	-	.
Cc1cc(C)nc(OC(C(=O)O)C(OCc2ccccc2)(c2ccccc2)c2ccccc2)n1 (stereo not drawn)	-	97	-	-	-	-
O=C(NCc1cccs1)C(Cc1ccccc1)n1cccc1 (stereo not drawn)	-	-	-	-	-	.
O=S(=O)(Nc1ccc(OC(F)F)cc1)c1ccc(-c2ccon2)s1	-	-	-	-	-	.
Cc1c(C(=O)Nc2nc3ccccc3[nH]2)oc2c(Cl)cccc12	-	44.2	-	-	-	-
Cc1nn(Cc2ccc(Cl)c(Cl)c2)c(C)c1NC(=O)c1noc2c1CCCCC2	-	-	-	-	-	.
Fc1ccc2[nH]c3c(c2c1)CN(C(=S)NCc1ccccc1)CC3	-	41	-	-	-	38
SMILES	PfHsp90 set2	TIM10 inh	tim23-1 inh	tim10-1 inh	NLRP3 yeast inh	TIM10 conf
CC(=O)Nc1ccc(Oc2nc(-c3ccccn3)nc3ccccc23)cc1	-	-	-	-	-	.
S=C(c1cn(CCOc2ccccc2)c2ccccc12)N1CCCC1	-	49.6	-	-	-	31.6
O=C(/C=C/c1ccc2ccccc2n1)c1cc(Br)ccc1O	-	52	-	-	-	31
CN(CC(=O)Nc1ccc(F)c(F)c1F)C(=O)C1COc2ccccc2O1 (stereo not drawn)	-	-	-	-	-	.
Cc1ccc(NC(=O)COC(=O)c2ccc3c(c2)C(=O)N(CCc2ccccc2)C3=O)c(C)c1	-	41	-	-	-	-
c1nc(CCO[C@H]2CCCCO2)cc2cc3c(cc12)OCO3	-	-	-	-	-	.
